Targets with a hit are over-represented here; the source holds about 8,800 in all. About 0.5% of all pairs of compound and target were hits.
What was measured:
Test in all cases: log2 fold change, soluble protein after heating vs DMSO (PISA); higher = thermal stabilisation; K562 lysate, 10 uM; active = over 0.2 and 3.5 SD of the protein, either way, in both replicates (recomputed)
[1] = compound: C1=CC=C(C=C1)[C@H](COC2=CC3=C(C=C2)NC(=O)N3)NC(=O)C4=CC=CN(C4=O)CC5=CC(=C(C=C5)F)F
Outline: (§1)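 Following dounce homogenisation of K562 pellets in PBS pH 7.4 with 1 mM MgCl2, crude extract at 1 mg/mL protein was incubated for 30 min with 10 μM compound. Aliquots were then heated for 3 min over 48°C-58°C and pooled, NP-40 was added to 0.5% at 4°C, and soluble protein was recovered as the supernatant at 21,000xg for 90 min. Channel-sum-equalised TMTpro 16plex LC-MS/MS quantified this protein. Each value, from duplicates, is a log-two fold change in thermal stability relative to solvent controls.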

[2] = compound: CC1=C(SC2=C1C(=N[C@H](C3=NN=C(N32)C)CC(=O)N)C4=CC=C(C=C4)Cl)C
Outline: as §1

[3] = compound: CC1=C2C(=CC=C1)N=C(N(C2=O)C3=CC=CC=C3C)CN4C=NC5=C(N=CN=C54)N
Outline: as §1

[4] = compound: Cc1sc2c(c1C)C(c1ccc(Cl)cc1)=N[C@@H](CC(=O)OC(C)(C)C)c1nnc(C)n1-2
Outline: as §1

[5] = compound: c1ccc([C@@H]2C[C@H]2NC2CCNCC2)cc1
Outline: as §1

Measured: log2 fold change

HNRNPD isoform 2 (UniProt Q14103)
Chain of UniProt Q14103 (Q14103 whole entry, looked up): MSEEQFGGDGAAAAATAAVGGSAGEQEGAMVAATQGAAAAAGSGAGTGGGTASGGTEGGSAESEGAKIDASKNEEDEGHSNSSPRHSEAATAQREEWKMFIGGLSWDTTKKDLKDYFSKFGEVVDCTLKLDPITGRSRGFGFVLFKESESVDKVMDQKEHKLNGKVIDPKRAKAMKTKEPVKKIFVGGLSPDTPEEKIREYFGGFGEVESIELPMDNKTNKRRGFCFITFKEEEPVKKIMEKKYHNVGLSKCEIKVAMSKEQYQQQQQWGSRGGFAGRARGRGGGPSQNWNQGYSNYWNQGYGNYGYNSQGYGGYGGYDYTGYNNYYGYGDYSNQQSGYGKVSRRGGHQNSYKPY
inactive: [1] 0.059 | [2] -0.015 | [3] -0.01 | [4] 0.018 | [5] 0.125

HNRNPD isoform 3 (UniProt Q14103)
inactive: [1] -0.087 | [2] -0.145 | [3] 0 | [4] -0.096 | [5] -0.003

HDLBP, A0A024R4E5
inactive: [1] -0.024 | [2] -0.013 | [3] 0.017 | [4] -0.018 | [5] 0.008

GRB10 (UniProt Q13322)
Chain of UniProt Q13322 (Q13322 whole entry, looked up): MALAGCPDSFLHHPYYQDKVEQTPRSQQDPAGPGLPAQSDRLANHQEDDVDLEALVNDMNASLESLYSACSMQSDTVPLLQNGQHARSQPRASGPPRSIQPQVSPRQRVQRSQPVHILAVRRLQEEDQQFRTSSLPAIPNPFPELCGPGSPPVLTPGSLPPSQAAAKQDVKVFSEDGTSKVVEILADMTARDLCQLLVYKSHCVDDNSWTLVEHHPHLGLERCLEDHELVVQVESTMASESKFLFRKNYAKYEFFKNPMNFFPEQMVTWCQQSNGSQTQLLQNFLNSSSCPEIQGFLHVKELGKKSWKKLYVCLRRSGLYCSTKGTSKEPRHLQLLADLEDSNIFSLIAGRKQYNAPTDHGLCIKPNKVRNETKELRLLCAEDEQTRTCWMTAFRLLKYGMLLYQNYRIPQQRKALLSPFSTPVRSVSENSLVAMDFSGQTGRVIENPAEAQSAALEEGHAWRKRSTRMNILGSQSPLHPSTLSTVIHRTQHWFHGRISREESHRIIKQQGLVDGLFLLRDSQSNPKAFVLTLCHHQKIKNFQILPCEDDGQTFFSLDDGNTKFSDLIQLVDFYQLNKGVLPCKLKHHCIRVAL
inactive: [1] 0.03 | [2] 0.022 | [3] 0.024 | [4] 0.045 | [5] -0.078

IMPDH1 isoform 6 (UniProt P20839)
Chain of UniProt P20839 (P20839 whole entry, looked up): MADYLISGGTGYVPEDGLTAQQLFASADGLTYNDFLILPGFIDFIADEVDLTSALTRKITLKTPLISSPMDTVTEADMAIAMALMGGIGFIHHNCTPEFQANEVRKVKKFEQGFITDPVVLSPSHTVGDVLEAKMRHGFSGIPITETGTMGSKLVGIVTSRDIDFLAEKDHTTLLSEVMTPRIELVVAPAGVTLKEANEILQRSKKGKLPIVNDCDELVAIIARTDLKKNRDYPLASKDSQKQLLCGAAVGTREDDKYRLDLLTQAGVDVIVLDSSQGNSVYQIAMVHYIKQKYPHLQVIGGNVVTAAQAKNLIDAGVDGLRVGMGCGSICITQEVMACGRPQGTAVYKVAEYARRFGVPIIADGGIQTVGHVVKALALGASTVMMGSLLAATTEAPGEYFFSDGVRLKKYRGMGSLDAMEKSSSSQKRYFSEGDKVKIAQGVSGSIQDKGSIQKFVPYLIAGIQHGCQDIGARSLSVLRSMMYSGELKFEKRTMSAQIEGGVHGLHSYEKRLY
inactive: [1] -0.008 | [2] 0.025 | [3] -0.009 | [4] 0.053 | [5] -0.051

HNRNPH2 (UniProt P55795)
Chain of UniProt P55795 (P55795 whole entry, looked up): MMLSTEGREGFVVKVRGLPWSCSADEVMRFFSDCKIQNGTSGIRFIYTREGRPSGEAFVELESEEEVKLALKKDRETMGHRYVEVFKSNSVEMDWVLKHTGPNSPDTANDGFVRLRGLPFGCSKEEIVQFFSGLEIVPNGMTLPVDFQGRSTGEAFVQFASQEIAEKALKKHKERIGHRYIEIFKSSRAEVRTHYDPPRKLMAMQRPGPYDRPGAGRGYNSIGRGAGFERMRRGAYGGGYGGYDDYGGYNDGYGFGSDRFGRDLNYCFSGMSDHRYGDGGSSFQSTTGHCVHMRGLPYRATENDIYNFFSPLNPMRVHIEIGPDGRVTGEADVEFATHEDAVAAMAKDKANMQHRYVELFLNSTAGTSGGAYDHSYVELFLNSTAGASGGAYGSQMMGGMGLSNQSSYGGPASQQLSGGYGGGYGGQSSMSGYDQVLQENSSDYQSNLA
inactive: [1] 0.036 | [2] -0.007 | [3] 0 | [4] 0.105 | [5] -0.011

INPP4A (UniProt Q96PE3)
inactive: [1] -0.079 | [2] 0.112 | [3] 0.027 | [4] 0.036 | [5] 0.017

ICAM2 (UniProt P13598)
Chain of UniProt P13598 (P13598 whole entry, looked up): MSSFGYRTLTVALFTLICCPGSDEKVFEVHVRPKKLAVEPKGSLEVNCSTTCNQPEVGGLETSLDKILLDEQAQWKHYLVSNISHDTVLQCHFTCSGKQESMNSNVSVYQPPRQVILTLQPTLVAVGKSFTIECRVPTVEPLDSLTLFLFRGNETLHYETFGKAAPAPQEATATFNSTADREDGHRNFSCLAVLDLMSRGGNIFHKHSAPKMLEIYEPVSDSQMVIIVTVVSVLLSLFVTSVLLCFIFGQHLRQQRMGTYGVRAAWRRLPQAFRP
inactive: [1] 0.03 | [2] -0.025 | [3] -0.006 | [4] -0.022 | [5] 0.084

GLUD2 (UniProt P49448)
Chain of UniProt P49448 (P49448 whole entry, looked up): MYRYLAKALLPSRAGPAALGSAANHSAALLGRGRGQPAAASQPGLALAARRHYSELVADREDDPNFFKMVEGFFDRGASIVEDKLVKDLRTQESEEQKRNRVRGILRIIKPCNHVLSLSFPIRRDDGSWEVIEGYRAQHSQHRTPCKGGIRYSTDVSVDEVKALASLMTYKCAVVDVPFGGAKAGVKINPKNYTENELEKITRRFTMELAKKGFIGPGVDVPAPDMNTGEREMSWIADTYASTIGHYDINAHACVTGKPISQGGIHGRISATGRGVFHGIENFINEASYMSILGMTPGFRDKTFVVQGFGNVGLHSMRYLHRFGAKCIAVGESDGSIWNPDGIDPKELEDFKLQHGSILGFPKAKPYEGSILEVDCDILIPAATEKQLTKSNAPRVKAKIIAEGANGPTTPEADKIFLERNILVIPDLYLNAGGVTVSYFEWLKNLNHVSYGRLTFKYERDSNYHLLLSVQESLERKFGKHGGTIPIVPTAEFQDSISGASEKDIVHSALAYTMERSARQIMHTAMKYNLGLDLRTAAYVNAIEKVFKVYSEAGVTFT
inactive: [1] -0.001 | [2] 0.031 | [3] 0.265 | [4] 0.019 | [5] 0.022

Source: the supplement of paper PMC10849652
